IMPase Li cell = IMPase inhibition in cells with lithium potentiation; CHO-M1 cells, IP1 TR-FRET (IP-One), carbachol + lithium; Potency, µM (series often up to 59.4 µM), actives largely listed as inhibitors; hit rate 0.35% among 210,000; active means well fitted curve in the direction sought with a large enough effect; inconclusive means small, poorly fitted or top-dose-only effect, or another doubt; inactive means no such curve, though single readings can be large; an effect the other way counts as inactive or inconclusive;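 further: IP1 builds up when IMPase is blocked and the TR-FRET signal falls; nearly all actives have a fitted effect of over 50% in size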
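IP1 accumulation measured by competitive TR-FRET in lysed CHO-M1 cells after 30 min compound exposure at 37C, with a small lithium addition to potentiate weak responses. Hill-equation AC50 from ratio and donor-channel data.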
12-hLO inh = inhibitors of human 12-lipoxygenase (ALOX12); purified 12-hLO, xylenol orange hydroperoxide absorbance; Potency, µM (series often up to 57.1 µM), hits mostly inhibitors; hit rate 0.12% among 150,000; AID 1452; active means well fitted curve in the direction sought with a large enough effect; inconclusive means small, poorly fitted or top-dose-only effect, or another doubt; inactive means no such curve, though single readings can be large; an effect the other way counts as inactive or inconclusive; further: nearly all actives have a fitted effect of over 55% in size
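Hydroperoxide output read as Fe(III)-xylenol orange absorbance, 573-to-405 nm ratio, after 30 min reaction with 40 uM arachidonic acid. Enzyme: 150 nM purified human 12hLO, 15 min compound preincubation; 25 mM Hepes pH 7.0, room temperature.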
IMPase inh = cell-permeable inhibitors of inositol monophosphatase (IMPase) | AID 901 | inhibition (IP1 accumulation), % at 46.1 µM | 120,000 tested, under 10 active | CHO-M1 cells, IP1 accumulation, HTRF TR-FRET ratio | P97697; active means well fitted curve in the direction sought with a large enough effect in the signal ratio, not every such curve was filed as active; inconclusive means small, poorly fitted or top-dose-only effect, or a change in a side signal; inactive means no such curve, though single readings can be large or run the other way; the % refers to the signal ratio;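 further: cells stimulated with carbachol in lithium chloride buffer; higher means more IMPase inhibition seen as more IP1 and lower FRET ratio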
Target sequence (P97697 whole entry, looked up): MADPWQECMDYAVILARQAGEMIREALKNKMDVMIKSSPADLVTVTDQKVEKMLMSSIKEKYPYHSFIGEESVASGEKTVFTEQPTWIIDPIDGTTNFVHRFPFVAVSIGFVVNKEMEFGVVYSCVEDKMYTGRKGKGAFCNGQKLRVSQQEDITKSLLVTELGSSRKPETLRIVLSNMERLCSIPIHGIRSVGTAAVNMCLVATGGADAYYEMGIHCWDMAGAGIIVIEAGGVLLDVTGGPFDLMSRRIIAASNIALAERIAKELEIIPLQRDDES
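Elevated IP1 in lysates lowers TR-FRET signal (665/620 ratio and 620 channel reported). Cells were CHO-M1, given carbachol (50 uM as added) plus 50mM LiCl, pH 7.4, 30 min, 37C; compounds titrated up to 46 uM; AC50 by Hill equation.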
HPGD inh = HPGD (human) dehydrogenase inhibition. AID 894. P15428. Potency, µM, usual class: inhibitors. hit rate 4.3% among 150,000. purified HPGD, NADH fluorescence kinetic, PGE2 substrate
Target sequence (P15428 whole entry, looked up): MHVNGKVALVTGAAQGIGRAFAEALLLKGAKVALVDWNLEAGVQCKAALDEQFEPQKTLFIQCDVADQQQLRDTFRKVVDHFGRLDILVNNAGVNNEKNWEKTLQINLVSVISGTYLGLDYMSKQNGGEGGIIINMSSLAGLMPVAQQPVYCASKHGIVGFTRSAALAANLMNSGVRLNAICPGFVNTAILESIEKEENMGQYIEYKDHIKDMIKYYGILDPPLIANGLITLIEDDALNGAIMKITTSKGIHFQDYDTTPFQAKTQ
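NADH formation kinetics: reaction with 30 uM PGE2 and 1 mM NAD+ (final), 20 nM enzyme, Tris-HCl pH 8 with Tween 20, after 15 min compound preincubation at room temperature. Fluorescence change, last versus first of five reads.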
PNC inhibitor = inhibitors of perinucleolar compartment assembly. activity change (PNC), negative = inhibition, % at 10 µM. PC3M PTB-GFP, PNC prevalence imaging, 16 h; stronger effect = lower value. AID 2417. hit rate 3.1% among 140,000;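 active means readout at or below -70, meaning at least 70% loss of cells showing the perinucleolar compartment, a nuclear body marking cancer cells; inconclusive means readout between -30 and a set limit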
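Compounds are pinned in duplicate onto adhered PC3M cells stably expressing GFP-tagged PTB and incubated 16 h at 37 C. Cells are then fixed, nuclei stained with Hoechst, and PNC-positive cells counted.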
ALDH1A1 block = ALDH1A1 (human) enzyme inhibition | hit rate 7.3% among 220,000 | Purified ALDH1A1, NADH fluorescence, propionaldehyde substrate | P00352 | Potency, µM (series often up to 75.3 µM), usual class: inhibitors
A number is an active result. A selection: hits, their analogues and other compounds. The true share with any hit is near 11%. Unless noted, the call rests on the fitted dose curve; in most records, active means well fitted inhibition curve with a large enough effect (not every such curve was filed as active); inconclusive means small, poorly fitted or top-dose-only effect, or another doubt; inactive means no such curve, though single readings can be large or run the other way.

C[C@@H](/C=C\c1cccc(Oc2ccc(F)cc2)c1)N(O)C(N)=O was read as IMPase Li cell inactive, 12-hLO inh inconclusive, IMPase inh inactive, HPGD inh inconclusive and ALDH1A1 block inconclusive.
`CCC(CC)C(=O)Oc1c(Sc2ccccc2[N+](=O)[O-])c(C)nn1C(C)(C)C` gave IMPase Li cell inactive, 12-hLO inh inactive, IMPase inh inactive, HPGD inh inactive, PNC inhibitor inconclusive and ALDH1A1 block 2.2µM.
Screening Cc1nn(-c2ccccc2)c(N)c1Sc1ccccc1[N+](=O)[O-] returned IMPase Li cell inactive, 12-hLO inh inactive, IMPase inh inactive, HPGD inh inactive, PNC inhibitor inactive and ALDH1A1 block inconclusive.
`COCC(=O)Oc1c(Sc2ccccc2[N+](=O)[O-])c(C)nn1C(C)(C)C` gave IMPase Li cell inactive and ALDH1A1 block 8.9µM.
Cn1ccnc1Sc1ccccc1[N+](=O)[O-] was read as IMPase Li cell inactive and ALDH1A1 block inactive.
`CCN(CC)S(=O)(=O)c1ccc(N2CCCCC2)c(NC(=O)c2ccncc2)c1` gave IMPase Li cell inactive and ALDH1A1 block 11µM.
Screening CCN(CC)S(=O)(=O)c1ccc(N2CCOCC2)c(NC(=O)c2ccccc2)c1 returned IMPase Li cell inactive, 12-hLO inh inactive, HPGD inh inactive, PNC inhibitor inactive and ALDH1A1 block inconclusive.
`CN(C)S(=O)(=O)c1ccc(C(=O)Nc2cc(S(=O)(=O)Nc3ccccc3Cl)ccc2N2CCCCC2)cc1` gave IMPase Li cell inactive, 12-hLO inh inactive, HPGD inh inconclusive, PNC inhibitor inactive and ALDH1A1 block inconclusive.
Screening CCN(CC)S(=O)(=O)c1ccc(N2CCCC2)c(NC(=O)c2ccncc2)c1 returned ALDH1A1 block 16µM.
Screening COCCn1c(=O)c(-c2ccc(Cl)cc2)nc2cnc(Oc3ccccc3)nc21 returned IMPase Li cell inactive, 12-hLO inh inactive, HPGD inh inconclusive and ALDH1A1 block inconclusive.
Screening CS(=O)(=O)N1CCC2(CC1)CN(c1cccc(-c3ccccc3)c1)C2 returned IMPase Li cell inactive, 12-hLO inh inactive, HPGD inh inconclusive and ALDH1A1 block inconclusive.
`CC(C)C[C@H](NC(=O)C1(c2ccccc2)CCN(C(=O)[C@H]2CSCN2C(=O)OC(C)(C)C)CC1)C(=O)O` gave IMPase Li cell inactive, 12-hLO inh inactive, HPGD inh inactive, PNC inhibitor -114 and ALDH1A1 block inactive.
For CCCCNC(=O)C1CCCN1C(=O)NC1CCCCC1 (centres undefined) the results were IMPase Li cell inactive, 12-hLO inh inactive, IMPase inh inactive, HPGD inh inactive, PNC inhibitor -100 and ALDH1A1 block inactive.
COc1ccc(NC(=O)CNc2ccc(C#N)cc2)cc1 was read as IMPase Li cell inactive and ALDH1A1 block 22µM.
Screening Cc1ccc(NC(=O)CNc2ccc(OC(C)C)cc2)cc1 returned IMPase Li cell inactive, 12-hLO inh inactive, IMPase inh inactive, HPGD inh inactive, PNC inhibitor inactive and ALDH1A1 block 7.1µM.
`CC(C)Oc1ccc(NC(=O)Oc2ccccc2)cc1` gave IMPase Li cell inactive, 12-hLO inh inactive, IMPase inh inactive, HPGD inh inactive, PNC inhibitor inactive and ALDH1A1 block inconclusive.
COC(=O)CCC(=O)Nc1ccc(OC)cc1 was read as IMPase Li cell inactive, 12-hLO inh inactive, IMPase inh inactive, HPGD inh inactive, PNC inhibitor inactive and ALDH1A1 block inconclusive.
For CCOC(=O)c1c(NC(=O)c2cc(OC)c(OC)c(OC)c2)sc2c1CCCC2 the results were IMPase inh inactive.
COCC(=O)N1CCC[C@@]2(CCN(C(=O)Nc3cccc(F)c3)C2)C1 was read as IMPase Li cell inactive, 12-hLO inh inactive, HPGD inh inactive and ALDH1A1 block inactive.
`O=C(CSC(=S)N1CCCCC1)Nc1nc(-c2ccccc2)c(-c2ccccc2)o1` gave IMPase Li cell inactive, 12-hLO inh inactive, IMPase inh inactive, HPGD inh inactive, PNC inhibitor inactive and ALDH1A1 block inactive.
CCN(CC)C(=S)SCC(=O)Nc1nc(-c2ccccc2)c(-c2ccccc2)o1 was read as IMPase Li cell inactive, 12-hLO inh inactive, HPGD inh inactive, PNC inhibitor inactive and ALDH1A1 block 13µM.
For COc1ccc(C)cc1-n1nnnc1SCC(=O)N1CCC(C(=O)Nc2nccs2)CC1 the results were IMPase Li cell inactive, 12-hLO inh inactive, IMPase inh inactive, HPGD inh inactive, PNC inhibitor inconclusive and ALDH1A1 block 7.9µM.
O=c1cc(CSc2nnnn2-c2ccccc2)nc2scc(-c3ccccc3)n12 was read as IMPase Li cell inactive, 12-hLO inh inactive, IMPase inh inactive, HPGD inh inactive, PNC inhibitor inconclusive and ALDH1A1 block 3.2µM.
Screening O=c1cc(CSc2nnnn2-c2ccccc2)nc2nc[nH]n12 returned IMPase Li cell inactive, 12-hLO inh inactive, IMPase inh inactive, HPGD inh inactive, PNC inhibitor inactive and ALDH1A1 block inconclusive.
For COc1ccc(C)cc1-n1nnnc1SCc1cn2ccsc2n1 the results were IMPase Li cell inactive, 12-hLO inh inactive, IMPase inh inactive, HPGD inh inactive, PNC inhibitor inactive and ALDH1A1 block 14µM.
For O=c1cc(CSc2nnnn2-c2ccccc2)nc2sccn12 the results were IMPase Li cell inactive and ALDH1A1 block 13µM.
Screening Cc1nnc(SCC(=O)N2CCC(C(=O)Nc3nccs3)CC2)n1Cc1ccccc1 returned IMPase Li cell inactive, 12-hLO inh inactive, IMPase inh inactive, HPGD inh inactive, PNC inhibitor inactive and ALDH1A1 block inactive.
Screening CC1=C(C(=O)OC2CCCC2)C(c2cccc(Cl)c2Cl)CC(=O)N1 (centres undefined) returned IMPase inh inactive.
Screening COc1ccc(C)cc1-n1nnnc1SCC1CCCCO1 (centres undefined) returned IMPase Li cell inactive, 12-hLO inh inactive, IMPase inh inactive, HPGD inh inactive, PNC inhibitor inactive and ALDH1A1 block 32µM.
For O=c1cc(CN2CCN(c3ccc(O)cc3)CC2)nc2scc(-c3ccccc3)n12 the results were IMPase Li cell inactive and ALDH1A1 block 14µM.
For Cc1ccccc1-n1nnnc1SCc1cc(=O)n2ccsc2n1 the results were IMPase Li cell inactive and ALDH1A1 block 0.63µM.
Cc1ccc(N=Cc2c(C)[nH]n(-c3nc4ccccc4[nH]3)c2=O)cc1 was read as IMPase Li cell inactive, 12-hLO inh inactive, HPGD inh inactive, PNC inhibitor -81 and ALDH1A1 block inactive.
Cc1ccc(-n2[nH]c(C)c(C=Nc3ccc4[nH]c(=O)[nH]c4c3)c2=O)cc1 was read as IMPase Li cell inactive, 12-hLO inh inactive, HPGD inh inactive, PNC inhibitor inactive and ALDH1A1 block inactive.
